# A selection: hits, their analogues and other compounds. The true share with any hit is near 1.5%.
# WRN helicase inh: inhibitors of human WRN helicase | Q14191 | WRN helicase unwinding, fluorescent forked duplex, kinetic | Potency, µM (highest dose often 114 µM), for the others: at the top dose activity change, negative = inhibition, most hits filed as inhibitors | hit rate 0.46% among 360,000; further: potency means the concentration at half of the fitted maximal effect; nearly all actives have a fitted effect of over 55% in size
#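 Enzyme (20 nM final) and test compound sit together 15 min at room temperature before substrate addition. Substrate is a single-forked duplex oligonucleotide (100 nM) labelled with fluorophore and quencher, with 2 mM ATP; helicase unwinding raises red fluorescence, read kinetically.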
# PI5P4Ka inh: PI5P4K alpha (human) kinase inhibition; AID 652105; P48426; PI5P4Kalpha enzyme, ADP-Glo luminescence, 60 min; stronger effect = lower value; hit rate 1.2% among 330,000; max response, %; active means max response of -50% or lower; inconclusive means between -30% and -50%; inactive means -30% or higher; further: value at the top dose of about 77 µM
# Target sequence (P48426 whole entry, looked up): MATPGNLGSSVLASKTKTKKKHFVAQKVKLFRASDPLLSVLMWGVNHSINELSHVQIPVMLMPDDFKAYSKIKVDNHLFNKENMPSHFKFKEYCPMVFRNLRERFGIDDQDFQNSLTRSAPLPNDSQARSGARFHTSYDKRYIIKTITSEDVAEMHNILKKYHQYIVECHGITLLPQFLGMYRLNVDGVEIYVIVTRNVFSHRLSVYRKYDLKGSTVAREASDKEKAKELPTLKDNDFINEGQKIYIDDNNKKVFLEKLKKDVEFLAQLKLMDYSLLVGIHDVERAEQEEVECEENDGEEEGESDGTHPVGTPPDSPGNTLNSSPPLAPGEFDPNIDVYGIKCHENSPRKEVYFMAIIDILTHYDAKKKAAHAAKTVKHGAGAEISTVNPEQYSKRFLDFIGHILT
#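 Luminescence from ADP-Glo served as readout of PI5P4Kalpha activity in a qHTS format. Reaction: enzyme, substrate, compound, ATP at 5 microM final, 60 min at RT.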
# Tb PFK inh: inhibitors of T. brucei phosphofructokinase. hit rate 0.17% among 330,000. Potency, µM (series often up to 57.5 µM), for the others: at the top dose activity, negative = inhibition, usual class: inhibitors. T. brucei PFK, ADP-Glo luminescence. O15648;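 further: potency means the concentration at half of the fitted maximal effect; 0% = uninhibited 1x PFK enzyme wells and -100% = no-enzyme wells; nearly all actives have a fitted effect of over 60% in size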
#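 ADP-Glo luminescence quantified ADP after 45 min at room temperature, with 1.25 nM T. brucei PFK, 0.1 mM ATP and 0.5 mM fructose-6-phosphate in pH 8.0 TEA buffer. qHTS titrations up to 57 µM; curves classified by quality.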
# TDP1 block: blocks human tyrosyl-DNA phosphodiesterase 1; Q9NUW8; recombinant TDP1, AlphaScreen DNA substrate cleavage; Potency, µM (titrated, usually from 130 µM), inactives show at the highest dose activity change, negative = inhibition, hits mostly inhibitors; hit rate 0.28% among 350,000; AID 485290; further: potency means the concentration at half of the fitted maximal effect; nearly all actives have a fitted effect of over 40% in size
#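 Recombinant E. coli-expressed Tdp1 (1 nM) preincubated with compound 15 min at RT, then 5'-biotin/3'-phosphotyrosine-FITC DNA substrate (15 nM) added for 5 min. AlphaScreen beads (10 ug/ml) added, 10 min RT; tyrosine-FITC cleavage read as signal loss.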
# FEN1 inhibitor: human FEN1 inhibition | Potency, µM (titrated, usually from 114 µM), for inactives: at the highest dose activity change, negative = inhibition, most hits filed as inhibitors | hit rate 0.35% among 390,000 | P39748 | Recombinant FEN1 flap cleavage, fluorescence, 15 min; further: potency means the concentration at half of the fitted maximal effect; nearly all actives have a fitted effect of over 65% in size
#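 In this screen, 50 nM flap DNA substrate was added to 10 nM FEN1 pretreated with compound for 15 min at room temperature; cleavage was followed with reads at 0 and 15 min, and Hill fitting gave concentration–response parameters.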
# Tb PGK inh: T. brucei PGK inhibition; P07378; PGK/GAPDH coupled, Kinase-Glo luminescence, 60 min; Potency, µM (highest dose often 57.5 µM), without a hit: at the highest dose activity change, negative = inhibition, usual class: inhibitors; hit rate 0.043% among 380,000; AID 602233; further: potency means the concentration at half of the fitted maximal effect; nearly all actives have a fitted effect of over 60% in size
#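 Recombinant glycosomal PGK reaction used 1,3-bisphosphoglycerate generated in-well by GAPDH (100nM final) in 100mM TEA pH 7.6, 5mM MgCl2, 0.01% Tween-20. After 60 minutes at room temperature, ATP was read by Kinase-Glo Plus luminescence end-point.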
# The depositor's hits bear a star; i = inactive; ? = inconclusive; nt = not tested or not shown; ! = repeats disagree; [ ] = another dose, or the depositor's remark. Unless noted, the call rests on the fitted dose curve; in most records, active means well fitted curve in the direction sought with a large enough effect; inconclusive means small, poorly fitted or top-dose-only effect, or another doubt; inactive means no such curve, though single readings can be large; an effect the other way counts as inactive or inconclusive. Unless noted, on the % scale 0 is the no-effect control and ±100 the full control effect.
SMILES,WRN helicase inh,PI5P4Ka inh,Tb PFK inh,TDP1 block,FEN1 inhibitor,Tb PGK inh
S=c1[nH]nc(NC2CCCCC2)s1,13%,-70*,nt,nt,nt,-1%
COc1ccc(CNC(=O)COC(=O)c2ccc(S(=O)(=O)NCc3ccco3)cc2)cc1,-9%,-23,?,18µM*,6%,?
CCOC(=O)CCN1C(=O)[C@H]2[C@H]3[C@H](O)[C@H](O)C/C(=N/OCC(C)C)[C@@H]3CC[C@@H]2C1=O,nt,nt,nt,7%[21 µM],nt,nt
O=P(O)(O)OP(=O)(O)OP(=O)(O)O,nt,nt,nt,2%,nt,nt
C=C1C=C(C(F)F)n2ncc(C(=O)N3CCN(c4ccccn4)CC3)c2N1,nt,nt,nt,nt,-18%,nt
Cc1cc(NS(=O)(=O)c2ccc(Nc3nc(-c4sc(N)nc4C)cs3)cc2)no1,25µM*,136,1%,-11%,56µM*,-8%
CCOc1ccc(CN(C)C(=O)c2cccc(S(=O)(=O)N3CCCC3)c2)cc1OC,-6%,3,-1%,-4%,0%,i
CC(C)(C)OC(=O)N1C[C@H](O)C[C@H]1C(=O)OCC(=O)c1ccc([N+](=O)[O-])cc1,-9%,0,-13%,0%,18%,1%
Cc1cc(C(=O)N/N=C/c2ccc(O)c(O)c2O)c(C)n1-c1ccccc1,-5%,-62*,?,0%,-29%,-8%
C=CCOc1ccc(/C=C2/C(=O)ON=C2C)cc1OC,?,-9,9%,nt,3%,7%
COc1ccc(-n2ccnc2SCC(=O)NCc2ccc(F)cc2)c(OC)c1,20%,2,-3%,1%,-3%,-6%
c1ccc(P(c2ccccc2)c2cnc3ccccn23)cc1,nt,nt,nt,4%,nt,nt
CCCCCCCCCCCCCCCC[n+]1ccc(CC(O)c2c(C)[nH]c3ccccc23)c2ccccc21 (centres undefined),nt,nt,nt,nt,50µM*,nt
COc1ccc(C2c3ccccc3Oc3ncn(CCN4CCOCC4)c(=N)c32)cc1OC (centres undefined),nt,nt,nt,-6%,nt,nt
CCc1nnc(NC(=O)c2sc3nc4c(cc3c2N)CCCCCC4)s1,-10%[11.6 µM],-23,0%,50µM*,-1%,0%
O=C1C=C(O)c2[nH]c(=O)ccc2C1=O,?,-57*,nt,nt,?,-11%
O=C(O)/C=C\C(=O)Nc1cc(O)ccc1[N+](=O)[O-],-6%,-75*,5%,5%,-20%,3%
O=C1NN(c2cccc(Br)c2)C(=O)/C1=C\c1ccc(O)cc1,?,-51*,24%,nt,-17%,i
CC1(NC(=O)/C=C/c2nc3ccccc3s2)CCS(=O)(=O)C1 (centres undefined),4%[11.6 µM],-56*,0%,-1%,2%,-5%
CN(C)c1ccc(N=Cc2ccnc3ccccc23)cc1,nt,nt,nt,nt,45µM*,nt
CCOC(=O)c1cnc(SSc2ncc(C(=O)OCC)c(N)n2)nc1N,1%,-71*,?,nt,-19%,3%
O=C(CSc1nnc(COc2ccccc2Cl)o1)NC(=O)NCc1ccco1,-8%[11.6 µM],-75*,?,-3%,-11%,-11%
Cc1cc(SCC(=O)c2cccc([N+](=O)[O-])c2)nc(=O)[nH]1,-13%[11.6 µM],-58*,11%,7%,?,-9%
O=C(Nc1ccccc1)N1CCCC2CCCCC21 (centres undefined),-8%,-4,2%,8%,-11%,0%
O=C(c1ccc(N2C(=O)C3C4CC(C(Br)C4Br)C3C2=O)cc1)N1CCCCC1 (centres undefined),-24%,-16,-3%,32µM*,1%,5%
COc1ccc(NC(=O)CN2C(=O)C(c3ccccc3)=NC23CCC(C)CC3)cc1Cl (centres undefined),nt,nt,nt,3%,-25%,nt
N#Cc1c(-c2ccccc2)[nH]c(=S)[nH]c1=O,-6%,-62*,3%,4%,-6%,6%
CCC(=O)Nc1nc(C)c(-c2csc(Nc3ccc(C(=O)O)cc3)n2)s1,-8%,-24,1%,nt,-14%,1%
Oc1cc(CNC2CCCCC2)c(O)cc1CNC1CCCCC1,-13%,-53*,nt,nt,-7%,-6%
N#Cc1ccc2c(c1)C[C@]1(c3ccsc3)Oc3c(c(=O)oc4ccccc34)C2O1,nt,nt,-3%[11.5 µM],nt,nt,nt

# Source: PubChem BioAssay
